# Measured values published in PubChem BioAssay.
# Unmarked numbers belong to inactive results. The list shows a part of the results. Activity calls are given as the source filed them.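 Rule for the calls, unless noted: active = inhibition above the mean plus 3 SD of solvent-only control wells, limit set per screening run (cut at about 16% in these data); inactive = the rest.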
# Key:
# [1] = STAT3 reporter inhibitors, retest of hits, confirmation, U3A cells, luciferase, luminescence (AID 1265;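 active = inhibition above the hit cutoff computed for the primary STAT3 screen, cut at about 44% in these data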;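 note: 0% = IL-6 plus DMSO and 100% = IL-6 plus nifuroxazide control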); conditions: IL-6 STAT3 luciferase reporter, at 5.7 µM, hits give high values, cell line lacks STAT1
# [2] = NF-kB reporter inhibitors in human cells, confirmation, counter-screen for STAT3 inhibitor project, cell-based, HEK293T, luciferase, TNF-alpha stimulus (AID 1308;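 active = inhibition above the mean of solvent-only control wells plus 3 SD, cutoff set per campaign, cut at about 13% in these data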;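 note: 0% = TNF-alpha with DMSO and 100% = TNF-alpha with MG high control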); conditions: TNF-alpha induced, at 5.7 µM, hits give high values
# [3] = STAT1 reporter inhibitors, IFN-gamma induced, confirmation, counter-screen for STAT3 inhibitor project, cell-based, NIH 3T3, luciferase luminescence (AID 1317); conditions: NIH 3T3 STAT1-luciferase reporter, at 5.7 µM, hits give high values;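 note: 0% = DMSO with IFN-gamma and 100% = nifuroxazide control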
# [4] = molecular target: Serine protease HTRA1 (Homo sapiens) (UniProt Q92743); test: HTRA1 protease inhibitors, retest, confirmation, biochemical, fluorescence polarization (AID 540248;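 active = mean inhibition over three repeats above a set limit taken from the earlier primary screen, cut at about 37% in these data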;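 note: 0% = HTRA1 with DMSO and 100% = wells lacking HTRA1; inhibitors block probe binding so polarization drops and inhibition rises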); conditions: recombinant HTRA1, FP-rhodamine activity-based probe, at 5.96 µM, hits give high values
# [5] = KLF5 expression inhibitors, confirmation, DLD-1 cells, luminescence (AID 1834;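 active = inhibition above a set limit taken from the earlier primary screen, cut at about 63% in these data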;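 note: 0% = DMSO wells and 100% = LY294002 at 200 µM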); conditions: DLD-1 KLF5 promoter firefly luciferase reporter, at 4 µM, hits give high values
# [6] = cytotoxicity in rat IEC-6 cells, cytotoxicity control for KLF5 inhibitor project, cell-based, luminescence, triplicate (AID 1905; in the data active = inhibition above about 23%;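 note: cells exposed to compounds for 48 hours before viability read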); conditions: IEC-6 rat intestinal cells, viability luminescence; at 4 µM; hits give high values
# [7] = molecular target: Nuclear receptor coactivator 3 (Homo sapiens) (UniProt Q9Y6Q9); test: SRC3 coactivator transcriptional activity inhibitors, confirmation, cell-based, luminescence, quadruplicate (AID 588792;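 active = mean inhibition over 43.08%, the solvent-only control mean plus 3 SD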;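 note: 0% = DMSO treated cells and 100% = gossypol at 36 µM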); conditions: HEK293 GAL4-SRC3 luciferase reporter, at 3.6 µM, hits give high values
# Sequence of Nuclear receptor coactivator 3 (Homo sapiens) (Q9Y6Q9 whole entry, looked up, the tested form may be a part): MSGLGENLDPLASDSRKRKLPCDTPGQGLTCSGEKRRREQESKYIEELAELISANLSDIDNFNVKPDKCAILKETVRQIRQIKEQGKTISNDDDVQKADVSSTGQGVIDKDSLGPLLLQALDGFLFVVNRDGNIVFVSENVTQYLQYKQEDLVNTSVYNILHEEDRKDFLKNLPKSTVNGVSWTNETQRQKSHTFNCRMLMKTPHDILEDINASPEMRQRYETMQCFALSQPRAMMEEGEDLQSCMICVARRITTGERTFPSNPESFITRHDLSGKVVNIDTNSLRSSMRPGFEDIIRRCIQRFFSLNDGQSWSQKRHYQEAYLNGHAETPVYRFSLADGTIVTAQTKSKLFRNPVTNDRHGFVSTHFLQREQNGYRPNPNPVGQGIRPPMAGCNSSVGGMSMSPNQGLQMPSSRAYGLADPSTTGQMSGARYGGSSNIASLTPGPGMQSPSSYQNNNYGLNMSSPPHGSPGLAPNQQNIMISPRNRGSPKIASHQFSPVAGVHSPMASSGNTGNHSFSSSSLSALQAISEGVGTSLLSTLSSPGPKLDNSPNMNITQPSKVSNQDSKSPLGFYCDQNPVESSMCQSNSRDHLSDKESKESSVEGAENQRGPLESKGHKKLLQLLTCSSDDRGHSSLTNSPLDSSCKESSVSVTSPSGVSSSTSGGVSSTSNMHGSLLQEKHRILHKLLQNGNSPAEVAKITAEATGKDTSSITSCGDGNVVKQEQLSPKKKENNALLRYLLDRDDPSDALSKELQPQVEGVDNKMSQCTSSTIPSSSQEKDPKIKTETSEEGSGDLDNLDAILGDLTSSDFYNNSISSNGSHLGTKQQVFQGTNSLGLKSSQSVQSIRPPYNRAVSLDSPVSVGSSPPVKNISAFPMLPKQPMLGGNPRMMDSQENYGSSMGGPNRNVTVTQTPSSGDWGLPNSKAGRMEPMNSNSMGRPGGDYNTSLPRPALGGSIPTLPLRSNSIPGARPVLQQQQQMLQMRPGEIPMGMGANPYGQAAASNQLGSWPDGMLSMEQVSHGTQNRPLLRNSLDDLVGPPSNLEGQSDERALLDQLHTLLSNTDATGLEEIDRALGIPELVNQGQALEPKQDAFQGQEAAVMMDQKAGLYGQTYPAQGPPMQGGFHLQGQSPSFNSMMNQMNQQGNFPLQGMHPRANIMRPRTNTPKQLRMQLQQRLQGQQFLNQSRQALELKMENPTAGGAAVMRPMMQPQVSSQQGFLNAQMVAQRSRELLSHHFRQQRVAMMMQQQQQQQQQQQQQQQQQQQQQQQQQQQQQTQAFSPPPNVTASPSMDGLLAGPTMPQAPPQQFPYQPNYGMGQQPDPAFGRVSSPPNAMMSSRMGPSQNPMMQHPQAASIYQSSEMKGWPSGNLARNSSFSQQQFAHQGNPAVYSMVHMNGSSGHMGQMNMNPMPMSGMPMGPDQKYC
# [8] = test system: transactivating tegument protein VP16 (Human herpesvirus 1), Gal4-VP16 luciferase reporter; test: VP16 transactivation inhibitors, counter-screen for SRC3 inhibitor project, cell-based, luminescence, high throughput (AID 588794; in the data active = inhibition above about 30%); conditions: mammalian cells, VP16-driven luciferase reporter luminescence; at 3.6 µM; hits give high values
# [9] = molecular target: Photoreceptor-specific nuclear receptor (Homo sapiens) (UniProt Q9Y5X4); test: NR2E3 agonist confirmation in cells, cell-based, luminescence, CHO-S two-hybrid (AID 624378;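 active = average inhibition above a cutoff equal to the mean inhibition of all tested compounds plus one SD, cut at about 70% in these data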;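 note: 0% = DMSO in NR2E3 cells and 100% = DMSO in cells lacking NR2E3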); conditions: CHO-S mammalian two-hybrid NR2E3-NCOR, luciferase luminescence; at 3.98 µM; hits give high values
# Sequence of Photoreceptor-specific nuclear receptor (Homo sapiens) (Q9Y5X4 whole entry, looked up, the tested form may be a part): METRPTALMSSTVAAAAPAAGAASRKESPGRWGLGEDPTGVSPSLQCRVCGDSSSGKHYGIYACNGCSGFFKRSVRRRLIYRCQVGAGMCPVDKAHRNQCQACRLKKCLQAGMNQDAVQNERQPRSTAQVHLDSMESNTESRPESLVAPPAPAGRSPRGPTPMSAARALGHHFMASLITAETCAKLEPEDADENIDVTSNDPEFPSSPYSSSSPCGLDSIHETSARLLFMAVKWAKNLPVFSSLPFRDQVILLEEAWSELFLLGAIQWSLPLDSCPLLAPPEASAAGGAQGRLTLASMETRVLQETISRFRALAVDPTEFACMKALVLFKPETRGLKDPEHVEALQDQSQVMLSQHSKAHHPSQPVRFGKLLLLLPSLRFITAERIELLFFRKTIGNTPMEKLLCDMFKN
# [10] = GAL4-VP16 reporter modulators, confirmation, counter-screen for NR2E3 agonist project, cell-based, luminescence, CHO-S, high throughput (AID 624379;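 active = mean inhibition above a cutoff equal to the average over all tested compounds plus one standard deviation, cut at about 70% in these data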;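 note: 0% = DMSO with VP16-transfected cells and 100% = DMSO with cells lacking VP16; higher means less reporter light so more repression of VP16 activity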); conditions: CHO-S GAL4-VP16 luciferase reporter, at 3.98 µM, hits give high values
# [11] = StAR promoter reporter inhibitors, counter-screen for LRH-1 inverse agonist project, cell-based, luminescence, high throughput (AID 651611; in the data active = inhibition above about 28%); conditions: StAR promoter luciferase reporter counterscreen, at 3.6 µM, hits give high values
# [12] = molecular target: Nuclear receptor subfamily 5 group A member 2 (Homo sapiens) (UniProt O00482); test: LRH-1 (NR5A2) inverse agonists, retest, confirmation, cell-based, luminescence (AID 651613; in the data active = inhibition above about 42%;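 note: HEK293T cells co-transfected with LRH-1 and StAR promoter luciferase reporter; 0% = vehicle wells and 100% = parental cells lacking receptor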); conditions: cell-based LRH-1 luciferase reporter, inverse agonism; at 3.6 µM; hits give high values
# Sequence of Nuclear receptor subfamily 5 group A member 2 (Homo sapiens) (O00482 whole entry, looked up): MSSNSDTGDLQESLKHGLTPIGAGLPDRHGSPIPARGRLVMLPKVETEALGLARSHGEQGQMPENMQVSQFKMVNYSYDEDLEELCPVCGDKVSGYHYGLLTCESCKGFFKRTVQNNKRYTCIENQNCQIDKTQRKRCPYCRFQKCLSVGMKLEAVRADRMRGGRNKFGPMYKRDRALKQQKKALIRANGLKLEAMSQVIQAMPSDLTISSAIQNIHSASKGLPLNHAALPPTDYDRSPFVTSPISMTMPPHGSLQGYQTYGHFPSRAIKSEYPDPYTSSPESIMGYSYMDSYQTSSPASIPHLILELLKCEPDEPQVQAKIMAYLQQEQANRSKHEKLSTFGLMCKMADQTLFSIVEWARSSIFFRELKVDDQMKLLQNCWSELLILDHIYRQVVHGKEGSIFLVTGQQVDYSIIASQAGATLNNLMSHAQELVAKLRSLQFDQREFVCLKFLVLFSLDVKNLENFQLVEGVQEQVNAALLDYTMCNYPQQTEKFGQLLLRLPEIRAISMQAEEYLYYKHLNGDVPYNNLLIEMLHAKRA
# [13] = molecular target: Steroidogenic factor 1 (Homo sapiens) (UniProt Q13285); test: SF1 (NR5A1) inverse agonists, counter-screen for LRH-1 inverse agonist project, cell-based, luminescence, high throughput (AID 651614; in the data active = inhibition above about 44%;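 note: cells cotransfected with StAR promoter reporter and SF1 expression vector; 0% = vehicle on cells with receptor and 100% = vehicle on cells lacking receptor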); conditions: cell-based SF1 luciferase reporter, at 3.6 µM, hits give high values
# Sequence of Steroidogenic factor 1 (Homo sapiens) (Q13285 whole entry, looked up, the tested form may be a part): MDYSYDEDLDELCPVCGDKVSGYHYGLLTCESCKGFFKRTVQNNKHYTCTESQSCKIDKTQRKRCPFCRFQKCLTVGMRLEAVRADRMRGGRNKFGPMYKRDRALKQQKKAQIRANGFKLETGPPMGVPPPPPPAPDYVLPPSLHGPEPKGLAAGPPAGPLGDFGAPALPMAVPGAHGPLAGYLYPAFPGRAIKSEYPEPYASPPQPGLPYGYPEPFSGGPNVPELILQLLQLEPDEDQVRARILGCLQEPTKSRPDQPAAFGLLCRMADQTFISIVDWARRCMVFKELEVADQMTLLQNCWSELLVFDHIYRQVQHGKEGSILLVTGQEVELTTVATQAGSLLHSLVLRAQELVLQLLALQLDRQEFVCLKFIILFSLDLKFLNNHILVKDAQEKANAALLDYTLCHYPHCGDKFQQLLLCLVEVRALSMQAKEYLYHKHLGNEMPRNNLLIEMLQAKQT
# [14] = VP16 transactivation reporter inhibitors, counter-screen for LRH-1 inverse agonist project, cell-based, luminescence, high throughput (AID 651615; in the data active = inhibition above about 33%); conditions: Gal4-VP16 luciferase reporter cells, at 3.6 µM, hits give high values
# [15] = molecular target: Neuropeptide Y receptor type 2 (Homo sapiens) (UniProt P49146); test: NPY-Y2 potentiators or agonists, confirmation, cell-based (AID 1539; in the data active = activation above about 33%); conditions: cell-based NPY-Y2 potentiator/agonist assay; at 3.6 µM; hits give high values
# Sequence of Neuropeptide Y receptor type 2 (Homo sapiens) (P49146 whole entry, looked up): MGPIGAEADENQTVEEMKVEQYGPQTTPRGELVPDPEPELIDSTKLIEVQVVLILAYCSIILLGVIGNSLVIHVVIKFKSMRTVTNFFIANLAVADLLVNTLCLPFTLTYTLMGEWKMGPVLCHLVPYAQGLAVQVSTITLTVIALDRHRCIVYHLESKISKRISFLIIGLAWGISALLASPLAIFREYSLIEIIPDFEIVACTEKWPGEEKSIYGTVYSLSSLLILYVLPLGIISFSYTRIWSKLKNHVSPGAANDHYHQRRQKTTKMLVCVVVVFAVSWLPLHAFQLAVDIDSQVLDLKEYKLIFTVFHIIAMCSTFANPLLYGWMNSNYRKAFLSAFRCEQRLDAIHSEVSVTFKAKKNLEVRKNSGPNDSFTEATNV
# [16] = molecular target: Neuropeptide Y receptor type 1 (Homo sapiens) (UniProt P25929); test: NPY-Y1 potentiators or agonists, counter-screen for NPY-Y2 potentiator project, cell-based, fluorescence (AID 1651; in the data active = activation above about 45%;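 note: cells stimulated with submaximal NPY then isoproterenol with phosphodiesterase inhibitor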); conditions: Y1 HEK293-CNG cells, membrane potential fluorescence; at 3.6 µM; hits give high values
# Sequence of Neuropeptide Y receptor type 1 (Homo sapiens) (P25929 whole entry, looked up): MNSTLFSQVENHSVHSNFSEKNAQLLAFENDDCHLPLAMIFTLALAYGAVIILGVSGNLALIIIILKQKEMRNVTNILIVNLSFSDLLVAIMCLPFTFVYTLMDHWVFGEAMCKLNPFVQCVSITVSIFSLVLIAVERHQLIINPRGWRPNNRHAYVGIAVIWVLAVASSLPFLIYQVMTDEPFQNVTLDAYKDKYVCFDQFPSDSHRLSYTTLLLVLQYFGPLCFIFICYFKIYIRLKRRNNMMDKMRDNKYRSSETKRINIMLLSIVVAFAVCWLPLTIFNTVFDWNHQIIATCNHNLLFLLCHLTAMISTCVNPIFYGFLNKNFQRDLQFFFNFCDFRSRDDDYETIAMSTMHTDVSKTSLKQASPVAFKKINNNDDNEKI
# [17] = molecular target: Neuropeptide Y receptor type 1 (Homo sapiens) (UniProt P25929); test: NPY-Y1 direct agonists, selectivity assay for NPY-Y2 potentiator project, cell-based, fluorescence (AID 1702;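 active = activation above the mean of DMSO-only control wells plus 3 SD, cut at about 18% in these data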;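 note: cells stimulated with 1 µM isoproterenol plus the PDE inhibitor Ro 20-1724; 0% = isoproterenol with DMSO and no NPY and 100% = 40 nM NPY; Y1 agonists lower the membrane potential dye signal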); conditions: HEK293 Y1-CNGC, membrane potential fluorescence, agonism; at 3.6 µM; hits give high values
# [18] = CNGC cAMP sensor activity inhibitors, counter-screen for NPY-Y2 potentiator project, cell-based, HEK293-CNG parental, membrane potential fluorescence (AID 1703;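 active = inhibition above the control-well mean plus 3 SD of those wells, cut at about 22% in these data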;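 note: 0% = DMSO with isoproterenol and 100% = DMSO without isoproterenol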); conditions: isoproterenol cAMP, at 3.6 µM, hits give high values
# [19] = molecular target: Neuropeptide Y receptor type 2 (Homo sapiens) (UniProt P49146); test: NPY-Y2 direct agonists, counter-screen for NPY-Y2 potentiator project, cell-based, fluorescence (AID 1710;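 active = activation above the mean of solvent-only control wells plus 3 SD, cut at about 10% in these data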;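 note: cells stimulated by isoproterenol with no NPY added so direct agonism is tested; 0% = DMSO with isoproterenol alone and 100% = NPY at EC100 plus isoproterenol; agonism lowers probe fluorescence through less cAMP and CNG channel opening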); conditions: HEK293 Y2/CNGC cells, membrane potential fluorescence, agonist mode; at 3.6 µM; hits give high values
# [20] = test system: Fam108b (Abhd17b) serine hydrolase [Mus musculus]; test: mouse Fam108b serine hydrolase inhibitors, confirmation, counter-screen for RBBP9 inhibitor project, biochemical, fluorescence polarization, triplicate (AID 1978;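 active = inhibition above a limit from the primary screen, the mean over all compounds plus 3 SD, cut at about 19% in these data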;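 note: 0% = median of active Fam108b wells and 100% = catalytically dead S170A mutant; inhibitors free the probe so polarization falls as inhibition rises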); conditions: recombinant Fam108b, FP-Rh probe fluorescence polarization; at 9.51 µM; hits give high values
# [21] = molecular target: Protein phosphatase methylesterase 1 (Homo sapiens) (UniProt Q9Y570); test: PME-1 inhibitor activity retest, confirmation, biochemical, fluorescence polarization, FP-Rh probe, triplicate (AID 2171;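 active = inhibition above the hit cutoff set in the earlier primary screen, cut at about 27% in these data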;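 note: 0% = enzyme with DMSO and 100% = wells lacking PME-1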); conditions: recombinant PME-1, FP-Rh probe fluorescence polarization; at 5.9 µM; hits give high values
# Sequence of Protein phosphatase methylesterase 1 (Homo sapiens) (Q9Y570 whole entry, looked up): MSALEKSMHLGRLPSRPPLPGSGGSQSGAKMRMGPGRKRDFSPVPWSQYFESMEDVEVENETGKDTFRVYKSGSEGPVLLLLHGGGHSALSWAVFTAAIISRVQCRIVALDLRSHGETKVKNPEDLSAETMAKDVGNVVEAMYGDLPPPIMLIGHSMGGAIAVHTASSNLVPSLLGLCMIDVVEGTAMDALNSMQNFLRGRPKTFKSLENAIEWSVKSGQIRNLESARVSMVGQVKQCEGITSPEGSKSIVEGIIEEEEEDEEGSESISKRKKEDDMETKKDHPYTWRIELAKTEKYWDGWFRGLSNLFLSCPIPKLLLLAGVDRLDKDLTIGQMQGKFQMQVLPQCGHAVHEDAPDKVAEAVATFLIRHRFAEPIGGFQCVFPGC
# [22] = growth loss of phage-infected RecBCD+ E. coli, confirmation, RecBCD inhibitor project, absorbance, E. coli V66, T4 gene 2 phage (AID 651982;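 active = mean inhibition over triplicates exceeding the hit threshold derived in the original primary screen, cut at about 11% in these data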); conditions: E. coli V66 + T4 2- phage, growth OD; at 11.9 µM; hits give high values
# [23] = E. coli viability inhibition, counter-screen for RecBCD inhibitor project, absorbance, high throughput (AID 651983; in the data active = inhibition above about 20%;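 note: E. coli strain V66 grown with compound alone and no phage infection; 0% = bacteria with DMSO vehicle only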); conditions: absorbance (OD) growth, at 11.9 µM, hits give high values
# [24] = growth loss of phage-infected AddAB-carrying E. coli, confirmation, counter-screen for RecBCD inhibitor project, absorbance, E. coli V3065, T4 phage (AID 651984;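 active = mean inhibition above the solvent-only control wells' mean plus 3 SD, cut at about 22% in these data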;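 note: higher means less bacterial growth from phage killing when AddAB is blocked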); conditions: E. coli expressing H. pylori AddAB + T4 phage, OD growth; at 11.9 µM; hits give high values; gene 2 mutant T4, recBCD-deleted host
structure (smiles),measurement,setting,value
Cc1ccc(Nc2ccccc2N)cc1,inhibition,[1],24.3%
same,inhibition,[2],22.9% (active)
same,inhibition,[3],6.8%
same,inhibition,[4],53.1% (active)
CC(C)C[C@@H](N)c1nnc(SCC(=O)c2ccc(Cl)cc2)o1,inhibition,[1],36.7%
same,inhibition,[2],10.9%
same,inhibition,[3],9.47%
COc1ccc(NS(=O)(=O)c2ccc(NC(C)=O)cc2)cc1OC,inhibition,[1],26.4%
same,inhibition,[2],5.93%
same,inhibition,[3],17.1% (active)
C=CC[n+]1c(-c2ccc(C)cc2)csc1NNC(=O)Nc1ccccc1,inhibition,[1],51.1% (active)
same,inhibition,[2],18.4% (active)
same,inhibition,[3],16.9% (active)
Cc1ccc2nc(-c3ccc(NC(=O)CN(C)S(=O)(=O)c4ccccc4)cc3)sc2c1,inhibition,[1],20.1%
same,inhibition,[2],-18.5%
same,inhibition,[3],-90.5%
Cc1ccc(-c2cn3cc([N+](=O)[O-])ccc3n2)cc1,inhibition,[1],60.3% (active)
same,inhibition,[2],-3.2%
same,inhibition,[3],-77%
COc1cc(N=Cc2c(O)[nH]c3ccccc23)cc(OC)c1OC,inhibition,[1],49.1% (active)
same,inhibition,[2],27% (active)
same,inhibition,[3],-12%
same,inhibition,[5],76.8% (active)
same,inhibition,[6],19.1%
same,inhibition,[7],28.2%
same,inhibition,[8],1.5%
same,inhibition,[9],73.8% (active)
same,inhibition,[10],58.7%
same,inhibition,[11],61.7% (active)
same,inhibition,[12],54.4% (active)
same,inhibition,[13],69.2% (active)
same,inhibition,[14],25.2%
Cc1ccc2nc(-c3ccc(NC(=O)c4cccnc4)cc3)oc2c1,inhibition,[1],31.7%
same,inhibition,[2],-25.2%
same,inhibition,[3],-38.3%
N#Cc1nc(COc2ccc(-c3ccccc3)cc2)oc1NCc1cccnc1,inhibition,[1],35.1%
same,inhibition,[2],2.23%
same,inhibition,[3],12.9%
Oc1c(Cl)cc(Cl)c(Cl)c1Cc1c(O)c(Cl)cc(Cl)c1Cl,inhibition,[1],46.3% (active)
same,inhibition,[2],20.9% (active)
same,inhibition,[3],41% (active)
same,activation,[15],24.1%
same,activation,[16],3.71%
same,activation,[17],14.9%
same,inhibition,[18],15.6%
same,activation,[19],24.1% (active)
same,inhibition,[5],88% (active)
same,inhibition,[6],31.1% (active)
same,inhibition,[20],47.1% (active)
same,inhibition,[21],10.2%
same,inhibition,[9],98.9% (active)
same,inhibition,[22],11.6% (active)
same,inhibition,[23],11.5%
same,inhibition,[24],2.09%
c1ccc(-c2noc(-c3cccs3)n2)nc1,inhibition,[1],27.6%
same,inhibition,[2],-12.9%
same,inhibition,[3],-54.9%
